Reference: PubChem BioAssay (NCI)
About 79,000 compounds went through this panel and 15% of them were active in at least one assay; those are over-represented in the sample as a whole. Rule as the data show it: active = growth inhibition above about 70%; inactive = the rest. *1 amine or outer side, *2 acyl side, *3 side chain or, on linkers, in order; H or OH if unused. Where a SMILES comes first, the peptide text is derived from it. Bridges are numbered along the chain shown (N, C = ends). [ ]: non-standard residue; d: D form. The star is where a group is joined. ξ: configuration not given here. X16 = CC(C)C(C)C(C(=O)[*:2])N(C)[*:1]; Picolinoyl(3-OH) = O=C(c1ncccc1O)*; NMePhg = CN[CH](C(=O)O)c1ccccc1; Hyp = O=C(O)[CH]1C[CH](O)CN1; Cbz = O=C(OCc1ccccc1)*; ξNva = CCCC(N)C(=O)O; Sar = CNCC(=O)O

How the values were obtained:
[1] = NCI Yeast Anticancer Drug Screen. Data for the rad50 strain (AID 155);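 also: 0% = growth of vehicle-only cultures of the same strain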; details: S. cerevisiae rad50 strain growth inhibition; at 50.0 µM; active compounds read high
How it was run: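 Genetically altered yeast (DNA repair pathway); compound treatment; growth inhibition vs vehicle ctrl.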

[2] = NCI Yeast Anticancer Drug Screen. Data for the mec2-1 strain (AID 157); details: S. cerevisiae mec2-1 strain, at 50.0 µM, active compounds read high
How it was run: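 Readout is yeast growth inhibition, normalised to vehicle-treated controls, in the mec2-1 strain exposed to compound.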

[3] = NCI Yeast Anticancer Drug Screen. Data for the sgs1 mgt1 strain (AID 161);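 also: 0% = growth of cultures given vehicle only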; details: S. cerevisiae sgs1 mgt1 strain, at 50.0 µM, active compounds read high
How it was run: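 Yeast cells carrying a defined DNA-repair defect were exposed to test compounds. Growth inhibition was measured relative to vehicle-treated controls.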

[4] = NCI Yeast Anticancer Drug Screen. Data for the cln2 rad14 strain (AID 165);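 also: 0% = growth equal to vehicle treated cultures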; details: S. cerevisiae cln2 rad14 strain, at 50.0 µM, active compounds read high
How it was run: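 Relative to vehicle controls, growth inhibition of compound-treated cln2 rad14 yeast was recorded.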

[5] = NCI Yeast Anticancer Drug Screen. Data for the bub3 strain (AID 167); details: S. cerevisiae bub3 mutant strain, at 50.0 µM, active compounds read high
How it was run: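 Yeast carrying a defined mutation is treated with each compound, and growth is compared with that of vehicle-exposed cells to give inhibition.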

[6] = NCI Yeast Anticancer Drug Screen. Data for the mlh1 rad18 strain (AID 175); details: S. cerevisiae mlh1 rad18 strain growth inhibition; at 50.0 µM; active compounds read high
How it was run: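 Test agents were incubated with a yeast strain of defined genotype (DNA damage repair defect). Inhibition of growth was derived by comparison with vehicle-exposed cultures.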

Measured: growth inhibition

NC(=S)N/N=C/c1ccco1
inactive: [1] -26.2% | [2] -11.3% | [3] -18.3% | [4] -67.2% | [5] -23.9% | [6] -8.2%

CCCCON1C[C@@H](O)C(O)[C@@H](O)C1 (some centres undefined)
inactive: [1] -25.9% | [2] 8.9% | [3] -37.9% | [4] -13.2% | [5] 13.6% | [6] -4.35%

O=C1NC(=O)c2ccc(S)c3cccc1c23
inactive: [1] 0.5% | [2] 0% | [3] -2.35% | [4] -41.1% | [5] 3.35% | [6] -8.05%

C=C1C(=O)O[C@@H]2C(=O)[C@@H](C)[C@@H]3C=CC(=O)[C@@]3(C)[C@@H](OC(=O)/C(C)=C\C)[C@H]12
inactive: [1] -2.4% | [2] -14.3% | [3] 8.8% | [4] 10.7% | [5] 7.4% | [6] 27.1%

CC(C)CC1NC(=O)C(NC(=O)c2ncccc2O)C(C)OC(=O)C(c2ccccc2)N(C)C(=O)C(C)NC(=O)C(C(C)C(C)C)N(C)C(=O)CN(C)C(=O)C2CC(O)CN2C1=O (centres undefined) ({Picolinoyl(3-OH)}-TL[Hyp][Sar][X16]A[NMePhg]; ester 1-C; configuration not given here)
inactive: [1] 15.8% | [2] 3.65% | [3] 19.1% | [4] 3% | [5] -10.9% | [6] -2.35%

O=C(/C=C/c1ccc(Cl)cc1)c1cc(Cl)ccc1O
inactive: [1] -14.4% | [2] -25.3% | [3] -13.8% | [4] -27.8% | [5] 16.2% | [6] -10.2%

C=C(C)c1ccccc1S(=O)(=O)c1ccccc1C(C)(C)O
inactive: [1] -23.4% | [2] 5.1% | [3] 6.25% | [4] 55.1% | [5] 36.5% | [6] 9.1%

CC(=Nc1cccc2ccccc12)c1c(O)cc(C)oc1=O
inactive: [1] 20.4% | [2] 12.2% | [3] 15.2% | [4] 20.9% | [5] 16.1% | [6] 14.1%

C[N+](C)(N)CCC[N+](C)(C)N
inactive: [1] 12.4% | [2] 5.2% | [3] -3.3% | [4] -29.4% | [5] -52.6% | [6] -3.4%

CCOC(=O)CSC(=O)NCCCl
inactive: [1] 21.1% | [2] -0.5% | [3] -2.8% | [4] 8.45% | [5] 17.6% | [6] 9.1%

Cc1c2ccccc2cc2c1ccc1c(Br)cccc12
inactive: [1] 10.1% | [2] -3.45% | [3] 21.3% | [4] 25.8% | [5] 12.1% | [6] 5.8%

O=C(Nc1ccc(Cl)cc1Cl)C(=O)C(C(=O)c1ccc2ccccc2c1)C1OC(=O)c2ccccc21 (centres undefined)
inactive: [1] 13.4% | [2] 21.6% | [3] 2.7% | [4] 15.9% | [5] -12.6% | [6] -6.45%

C#[N+]CCOP(=O)(OCC1OC(n2cc(C)c(=O)[nH]c2=O)CC1N=[N+]=[N-])O[C@H]1CC[C@@]2(C)C(=CC[C@H]3[C@@H]4CC[C@H](C(C)CCCC(C)C)[C@@]4(C)CC[C@@H]32)C1 (some centres undefined)
inactive: [1] -18.8% | [2] -30.1% | [3] -24.6% | [4] 3.05% | [5] -0.35% | [6] -17.4%

CC(=O)CC(=O)NCCCc1ccccc1
inactive: [1] -18.8% | [2] -33.4% | [3] -21.6% | [4] 3.5% | [5] -6.9% | [6] -11.9%

COc1cc(N=C2C=CC(=O)C=C2)c2ncccc2c1
inactive: [1] 2.95% | [2] 1.05% | [3] 4.1% | [4] -33.1% | [5] -0.7% | [6] 3.75%

Cc1cccc(C)c1NC(=O)OC(C)C
inactive: [1] 4.8% | [2] 5.65% | [3] -28.3% | [4] -32.5% | [5] 11.8% | [6] -12.7%

CCN(CC)Cc1cc(Nc2ncnc3sc(C)c(C)c23)ccc1O
inactive: [1] 9.05% | [2] 9.95% | [3] 1.3% | [4] -13.2% | [5] -10.3% | [6] -15.7%

CCCCC(C)(O)CCC (centres undefined)
inactive: [1] 5.8% | [2] -11.9% | [3] 0.5% | [4] 5.05% | [5] 7.3% | [6] -6.05%

COc1ccc(C(C)(O)c2cc3ccccc3n2S(=O)(=O)c2ccccc2)cc1 (centres undefined)
inactive: [1] -8.95% | [2] -12.3% | [3] -0.9% | [4] -14.3% | [5] 0.75% | [6] 18.4%

CCCCCCCCCCn1cnc2c(=O)[nH]c(N)nc21
inactive: [1] 1.85% | [2] 2.75% | [3] 9.7% | [4] -0.25% | [5] 2.8% | [6] -4.85%

CCOC(=O)Nc1nc(-c2ccccc2)c(C)s1
inactive: [1] -23.2% | [2] -20.8% | [3] -16.8% | [4] -7.1% | [5] -44.9% | [6] -2.15%

CC(=O)OCC1(C)C(O)CCC2(C)C1CCC1CC3CC12CCC3(O)CO (centres undefined)
inactive: [1] 12.2% | [2] -26% | [3] 13.8% | [4] 2.95% | [5] -23.4% | [6] 7.9%

O=C(O)c1ccccc1C(=O)c1ccccn1
inactive: [1] -4% | [2] -31.8% | [3] -5.9% | [4] 10.6% | [5] -17.2% | [6] -15.2%

c1ccc(C2(c3ccccc3)c3ccccc3-c3ccccc32)cc1
inactive: [1] -16.2% | [2] 17.4% | [3] 20.3% | [4] -17.9% | [5] -26.9% | [6] 2.2%

CCCC(NC(=O)OCc1ccccc1)C(=O)NCC(=O)NCC(=O)OC (stereo not drawn) (Cbz-[ξNva]-Gly-Gly-OMe)
inactive: [1] -30.8% | [2] 0.15% | [3] 12.2% | [4] 30.9% | [5] 0.5% | [6] 11.3%

FC(F)(F)C1(C(F)(F)F)OS2(OC(C(F)(F)F)(C(F)(F)F)c3ccccc32)c2ccccc21
inactive: [1] 0.5% | [2] 3.4% | [3] 3.3% | [4] -22.9% | [5] -1.1% | [6] -5.1%

N#C/C(=C\c1ccccc1)c1ccc(F)cc1F
inactive: [1] 33.2% | [2] 30.6% | [3] 6.15% | [4] 6.55% | [5] 6.55% | [6] 9.7%

COc1ccc(-c2ccc(Cc3ccc(-c4ccc(OC)cc4)o3)o2)cc1
inactive: [1] 4.35% | [2] -0.35% | [3] 6.7% | [4] -72.7% | [5] -6.4% | [6] 1%

O=C(O)c1cccc(S(=O)(=O)NCCO)c1
inactive: [1] -11.3% | [2] -8.25% | [3] -20.8% | [4] -1.9% | [5] -36.1% | [6] 8.5%

CCOC1(OCC)C2(Cl)C(Cl)=C(Cl)C1(Cl)C1CCCC12 (centres undefined)
inactive: [1] 23.7% | [2] 3.75% | [3] 11.5% | [4] 17.1% | [5] -12.7% | [6] 20.6%

CCN(CC)CCN1C(=O)NC2(CCCCC2)C1=O
inactive: [1] 19.5% | [2] -0.8% | [3] 18.8% | [4] 16% | [5] 10.6% | [6] 20.8%

O=C(OCc1ccccc1CN1CCCC1)c1cccc(Cl)c1
inactive: [1] 2.8% | [2] -3.75% | [3] -8.1% | [4] -7.2% | [5] 8.35% | [6] 2.65%

Cc1ccc(C(=O)Oc2ccccc2)cc1N=NN(C)C
inactive: [1] -20.7% | [2] -49% | [3] -56.8% | [4] 25.5% | [5] -29.8% | [6] -24.1%

OCC(O)C1OC(n2cnc3c(=S)nc[nH]c32)C(O)C1O (centres undefined)
inactive: [1] 2.85% | [2] -6.75% | [3] -3.8% | [4] -42.8% | [5] -6.5% | [6] -10.6%

O=c1[nH]nc(Cc2ccccc2)n1/N=C\c1ccccc1
inactive: [1] -38.6% | [2] -20.6% | [3] -28.1% | [4] -11.3% | [5] -16.1% | [6] -43.2%

OC1CC2CCCCC2CC1c1ccccc1 (centres undefined)
inactive: [1] 14.1% | [2] 3.1% | [3] -15.3% | [4] -0.05% | [5] 27.4% | [6] 33.5%

CCCN=C(C(C)=O)N(C)C
inactive: [1] -1.7% | [2] 1.3% | [3] -14.9% | [4] 6.55% | [5] 24.2% | [6] 2.85%

O=C1CN(C(=O)Nc2ccccc2)c2ccccc2N1
inactive: [1] 26.6% | [2] -25.5% | [3] -8.3% | [4] 4.55% | [5] 7% | [6] -5.5%

CCCCN(C(=O)N(CC)CC)[Si](C)(C)C
inactive: [1] -17.6% | [2] -41.7% | [3] -12.4% | [4] 14% | [5] -14.7% | [6] -25.3%
